Pf growth 96h: Primary qHTS for delayed death inhibitors of the malarial parasite plastid, 96 hour incubation. P. falciparum luciferase reporter growth, 96 h. 320,000 tested, 6.9% active. Potency, µM (highest dose often 28.7 µM), for inactives: top-dose activity change, negative = inhibition, hits mostly inhibitors. AID 504834, 2011; also: % is scaled to controls: 0 for no effect and ±100 for the full control effect
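Two-generation exposure (96 h) targets delayed-death phenotype. Reporter parasites carrying integrated firefly luciferase, in red cells at 2% hematocrit and 0.05% parasitemia final, kept at 37 C, 5% CO2; luminescence loss indicates inhibition.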
Pf growth 48h: Primary qHTS for delayed death inhibitors of the malarial parasite plastid, 48 hour incubation | P. falciparum luciferase growth in erythrocytes, 48 h | Potency, µM (series often up to 28.7 µM), for the others: at the top dose activity change, negative = inhibition, actives largely listed as inhibitors | 310,000 tested, 5.9% active | AID 504832, 2011; also: % is scaled to controls: 0 for no effect and ±100 for the full control effect
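Compounds are pin-transferred into medium, infected erythrocytes (2% hematocrit, 0.1% parasitemia final) are added, and plates sit one parasite generation at 37 C in 5% CO2. Detection reagent is then added and luminescence measured.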
Vaccinia Venus: qHTS for Stage-Specific Inhibitors of Vaccinia Orthopoxvirus: Venus Reporter Primary qHTS. Vaccinia virus Venus reporter expression, fluorescence. Potency, µM (top dose mostly 36.5 µM), for inactives: top-dose activity change, negative = inhibition, hits mostly inhibitors. 330,000 tested, 0.46% active. AID 720580, 2013; calls by dose curve; tested in A549 cells; also: % is scaled to controls: 0 for no effect and ±100 for the full control effect; nearly all actives have a fitted effect of over 30% in size
NS1 function inh: qHTS Assay for Inhibitors of Influenza NS1 Protein Function; Potency, µM (series often up to 46.1 µM), inactives show at the top dose activity, positive = more growth; 270,000 tested, 0.4% active; AID 2326, 2010; calls by dose curve; also: actives are rising curves; nearly all actives have a fitted effect of over 50% in size
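A cell-based growth assay was used: compounds that relieve NS1-induced slow growth of budding yeast raise OD600. Assay medium was yeast nitrogen base with ammonium sulphate and -URA supplement, pH 6.0, with 2% galactose.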
VACV mCherry inh: qHTS for Stage-Specific Inhibitors of Vaccinia Orthopoxvirus: mCherry Reporter Primary qHTS; 310,000 tested, 0.63% active; Potency, µM (top dose mostly 36.5 µM), for the others: top-dose activity change, negative = inhibition, usual class: inhibitors; AID 720579, 2013; Vaccinia virus mCherry reporter infection, fluorescence; calls by dose curve; tested in A549 cells; also: % is scaled to controls: 0 for no effect and ±100 for the full control effect; nearly all actives have a fitted effect of over 35% in size
HCV inhibitor: qHTS Assay for Inhibitors of Hepatitis C Virus (HCV); AID 651820, 2012; Huh7.5.1 HCVcc-Cre infection, luciferase reporter, 44 h; Potency, µM (series often up to 41.8 µM), without a hit: at the top dose activity change, negative = inhibition, most hits filed as inhibitors; 340,000 tested, 3.4% active; also: % is scaled to controls: 0 for no effect and ±100 for the full control effect
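Antiviral activity was scored by luciferase reporter output from cells infected with HCVcc-Cre (~0.5 moi) in presence of compound, 44 h infection period, cells seeded 1,000/well 4 h prior.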
Starred values were filed as active, the others as inactive; [ ] = remark or other dose. Compounds with a hit are over-represented: about 11% of the library has one in this group of screens. Unless noted, calls follow the shape of the dose curve; as a rule, active = well fitted inhibition curve with a large enough effect; inconclusive = small, poorly fitted or top-dose-only effect, or another doubt; inactive = no such curve, though single readings can be large or run the other way. Potency is read from the fitted curve at half-maximal effect.

Cc1cccc(NC(=O)c2ccc(Cl)c(S(=O)(=O)N3CCc4ccccc43)c2)n1 was read as Pf growth 96h 11.7µM*, Pf growth 48h 11.7µM* and HCV inhibitor inconclusive.
Fc1ccccc1OCCCCCN1CCCC1 was read as Pf growth 96h -3.1%, Pf growth 48h inconclusive, Vaccinia Venus -4.3%, NS1 function inh 5.8%, VACV mCherry inh -7.5% and HCV inhibitor 4.0%.
For COc1ccc(S(=O)(=O)N2CCCCC2)cc1NC(=O)c1ccc([N+](=O)[O-])o1 the results were Pf growth 96h 6.57µM*, Pf growth 48h inconclusive, Vaccinia Venus -18.6%, VACV mCherry inh inactive and HCV inhibitor 10µM*.
CN(C)C(=O)c1cccc(-c2cc(NC=O)c3ncc(-c4ccc(F)cc4)n3c2)c1 was read as Vaccinia Venus inconclusive and VACV mCherry inh -17.9%.
Cc1cccc(Nc2nnc(SCC(=O)c3ccc(O)cc3O)s2)c1 was read as Pf growth 96h inconclusive, Pf growth 48h -26.1%, Vaccinia Venus -8.2%, NS1 function inh -6.9%, VACV mCherry inh -19.4% and HCV inhibitor -16.6%.
COc1ccccc1CNC(=O)C1CCN(S(=O)(=O)c2ccc3c(c2)NC(=O)CO3)CC1 was read as Pf growth 96h 10.4µM*, Pf growth 48h -11.8%, NS1 function inh -8.7% and HCV inhibitor 5.9%.
C[C@H]1O[C@@H](O[C@H]2[C@@H](O)C[C@H](O[C@H]3[C@@H](O)C[C@H](O[C@H]4CC[C@@]5(C)[C@H](CC[C@@H]6[C@@H]5CC[C@]5(C)[C@@H](C7=CC(=O)OC7)CC[C@]65O)C4)O[C@@H]3C)O[C@@H]2C)C[C@H](O)[C@@H]1O was read as Pf growth 96h 4.15µM*, Pf growth 48h inconclusive, Vaccinia Venus 0.0891µM*, NS1 function inh -7.2%, VACV mCherry inh 7.08µM* and HCV inhibitor -11.0%[8.37 µM].
O=c1cc(N2CCCCC2)c(-c2ccccc2)nn1Cc1ccc(Cl)cc1Cl was read as Pf growth 96h inconclusive, Pf growth 48h 2.08µM*, Vaccinia Venus -23.9%, NS1 function inh -30.0%, VACV mCherry inh -22.0% and HCV inhibitor -19.3%.
Screening COc1ccc(/C=C/C(=O)Nc2cc(C)nn2-c2nc3ccccc3[nH]2)cc1 returned Pf growth 96h inconclusive, Pf growth 48h inconclusive, Vaccinia Venus -14.5%, NS1 function inh -8.4%, VACV mCherry inh -11.1% and HCV inhibitor inconclusive.
`c1ccc(Nc2ccc3ccccc3c2)cc1` gave Vaccinia Venus -9.1%, VACV mCherry inh 2.2% and HCV inhibitor -20.5%.
`COc1ccccc1NS(=O)(=O)c1cccc(C(=O)NCC(c2ccc(F)cc2)N2CCOCC2)c1` (configuration not stated) gave Pf growth 96h inconclusive, Pf growth 48h inconclusive, Vaccinia Venus -20.4%, VACV mCherry inh inconclusive and HCV inhibitor 3.5%[8.37 µM].
Screening CCCCS(=O)(=O)CC(COc1ccccc1)OC(=O)c1ccccc1 (configuration not stated) returned Pf growth 48h inconclusive, Vaccinia Venus 7.94µM*, NS1 function inh -28.3% and HCV inhibitor -0.9%.
For CC1CCCN(C(=O)CN2C(=O)C(C)Oc3ccccc32)C1 (configuration not stated) the results were Pf growth 96h 10.8%, Pf growth 48h -4.5%, Vaccinia Venus 7.0%, NS1 function inh 22.8%, VACV mCherry inh 12.5% and HCV inhibitor 5.7%.
For O=C(Cn1nc(-c2nn(CC(=O)c3ccccc3)c3[n+]2CCCCC3)[n+]2c1CCCCC2)c1ccccc1 the results were Pf growth 96h -23.0%, Pf growth 48h inconclusive, Vaccinia Venus 0.5%[7.34 µM], NS1 function inh -3.1%, VACV mCherry inh inactive[7.34 µM] and HCV inhibitor 9.9%.
Screening Cc1cc(NC(=O)c2cc(-c3ccccc3Cl)nc3ccccc23)no1 returned Pf growth 96h inconclusive, Pf growth 48h 13.1µM*, Vaccinia Venus -13.9%, NS1 function inh -40.4%, VACV mCherry inh -11.5% and HCV inhibitor -9.0%.
`CCN(c1ccccc1)S(=O)(=O)c1ccc(OC)c(NC(=O)CNCCc2ccccc2)c1` gave Pf growth 96h inconclusive, Pf growth 48h 11.7µM*, Vaccinia Venus -23.7%, NS1 function inh 9.3%, VACV mCherry inh -10.9% and HCV inhibitor 7.08µM*.
